Pf growth 96h: P. falciparum growth inhibition at 96 hours. P. falciparum luciferase reporter growth, 96 h. AID 504834. 320,000 tested, 6.9% active. Potency, µM (series often up to 28.7 µM), usual class: inhibitors
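Compounds incubated with erythrocytes infected by luciferase-expressing P. falciparum (2% hematocrit, 0.05% parasitemia final) for 96 hours, 37 C in 5% CO2. Growth inhibition scored as decreased luciferase luminescence.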
CHX counter: affects cycloheximide protein synthesis inhibition readout, counter-screen; cell reporter, cycloheximide protein synthesis inhibition counterscreen; 300,000 tested, 12% active; max response, %; AID 2314; in the data active = max response mostly above about 13%, no sharp cut-off; inactive = mostly below about 14%; note: read at 38.3 µM for the half of the compounds with a filed dose
Pf growth 48h: inhibits P. falciparum growth in the first generation, 48 h | 310,000 tested, 5.9% active | P. falciparum luciferase growth in erythrocytes, 48 h | Potency, µM (top dose mostly 28.7 µM), actives largely listed as inhibitors
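Cell-based growth assay: transgenic P. falciparum expressing firefly luciferase, cultured in red cells within RPMI 1640 containing 0.5% w/v Albumax, 24 mM bicarbonate and gentamycin. A drop in luciferase activity indicates inhibition.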
Shiga toxin inh: blocks Shiga toxin action in Vero cells | Vero cells, Shiga toxin protein synthesis inhibition reporter | inhibition, % at 38.7 µM | 290,000 tested, 9.2% active | AID 2315; in the data active = inhibition mostly above about 28%, no sharp cut-off; inactive = mostly below about 43%
Of the large screens only hits and unclear results are named; the others gave an inactive call. Rows were chosen to be rich in hits. Some 21% of all compounds tested hit in one or more screens of this group. Unless noted, calls come from the whole dose curve; as a rule, active = well fitted inhibition curve with a large enough effect; inconclusive = small, poorly fitted or top-dose-only effect, or another doubt; inactive = no such curve, though single readings can be large or run the other way.

CCC(C)(C)NC(=O)CN(C(=O)C(=O)Nc1ccc2c(c1)OCCO2)C1CC1	CHX counter 12
Cc1nnc(SCC(=O)Nc2ccccc2F)n1Cc1ccco1	none
CN(C)c1cccc(C(=O)N2CCCC(CCC(=O)NCc3ccccc3F)C2)c1 (stereo not drawn)	Pf growth 96h inconclusive, CHX counter 30, Pf growth 48h 3.3µM
COc1ccc(C2C=C(C34CC5CC(CC(C5)C3)C4)NC(=S)N2)cc1 (stereo not drawn)	Pf growth 96h 12µM, Pf growth 48h 9.3µM
CC(=O)Nc1ccc(S(=O)(=O)n2nc(-c3ccc(C)cc3)nc2N)cc1	Pf growth 96h 1.65µM
CCOc1ccc2nc3c(cc2c1)CN(CCOC)C(=NC)S3	Pf growth 96h 2.1µM, Pf growth 48h inconclusive
Cc1ccc(CCNC(=O)c2cccc(NC3=NC4CS(=O)(=O)CC4S3)c2)cc1 (stereo not drawn)	none
O=S(=O)(NCc1ccccc1)[C@@H]1CC2C=CC1C2 (stereo partly drawn)	none (no result: CHX counter, Shiga toxin inh)
Cc1ccc(/C(N)=N/OC(=O)CSc2ccccc2)cc1	CHX counter 60, Shiga toxin inh 79
COc1ccc2c(c1)CCc1sc(NC(=O)c3ccco3)nc1-2	Pf growth 96h inconclusive, CHX counter 49.6, Shiga toxin inh 128.9 (no result: Pf growth 48h)
Cc1c(Cl)cccc1NC(=O)COC(=O)c1ccc(CN2CCCC2=O)cc1	none (no result: CHX counter, Shiga toxin inh)
Cc1ccc(-n2nc3c(=O)n(CCCC(=O)NCc4cccc(Cl)c4)nc(C)c3c2C)cc1	Pf growth 96h inconclusive, Pf growth 48h 9.3µM
CCOC(=O)N1CCC(Nc2nc3ccccc3nc2NS(=O)(=O)c2ccc(Cl)cc2)CC1	CHX counter 30, Shiga toxin inh 96 (no result: Pf growth 96h)
COc1ccccc1C(CNC(=O)CSc1ccc2ccccc2c1)N(C)C (stereo not drawn)	Pf growth 96h inconclusive, Pf growth 48h inconclusive
Cc1ccc(C)c2[nH]c(=O)c(CN(CCN3CCCC3)C(=O)Nc3ccc(F)cc3)cc12	Pf growth 96h inconclusive, Pf growth 48h 4.15µM
CCC(C)N(C(=O)COC(=O)CNC(=O)c1sc2ccccc2c1Cl)C1CCS(=O)(=O)C1 (stereo not drawn)	CHX counter 46
CCSc1nnc(-c2ccc(Cl)cc2)c2ccccc12	Pf growth 96h 0.093µM, Pf growth 48h inconclusive
O=C(Nc1nnc(-c2ccncc2)o1)c1ccccc1	Pf growth 96h inconclusive, Pf growth 48h inconclusive
C/C(=N/OC(=O)c1ccc(Cl)cc1Cl)c1oc(C)nc1C	none
CN(C)S(=O)(=O)c1cccc(NC(=S)NCCc2ccccn2)c1	none
Cc1cc(C(C)(C)C)cc(C)c1COC(=O)c1cccnc1	Pf growth 96h inconclusive, Pf growth 48h inconclusive
COc1ccc(NC(=O)C2CC(=O)N/C(=N/NC(=O)c3ccc(Cl)cc3)S2)cc1 (stereo not drawn)	Pf growth 96h inconclusive
CCOCCn1c(CN(C)Cc2ccccc2)nc2c1c(=O)n(C)c(=O)n2C	none
COc1ccccc1OCC#CCN1CCCCCC1	none
COC(=O)CCC(=O)OC1(C)C(=O)C2=CN(CC(C)C)C(c3ccc(OC)cc3)=CC2=C(Br)C1=O (stereo not drawn)	Pf growth 96h 13.1µM, Pf growth 48h inconclusive
COc1ccnc(CS(=O)c2nc3cc(C(O)(F)F)ccc3[nH]2)c1OC (stereo not drawn)	none
O=C(COc1ccc(S(=O)(=O)N2CCCCC2)cc1)NCc1cccnc1	none (no result: Pf growth 48h)
Cc1ccc(NC(=O)CSc2nc(N)c3cc4c(nc3n2)CCCC4)cc1	CHX counter 33, Shiga toxin inh active
CN(CC(=O)Nc1ccccc1C(F)(F)F)C(=O)CSCc1ccccc1	none (no result: CHX counter, Shiga toxin inh)
O=S(=O)(c1ccc2c(c1)OCCO2)N1CCN(S(=O)(=O)c2c(F)ccc(O)c2F)CC1	none (no result: Pf growth 96h, Pf growth 48h)
CC(SCc1ccccc1)C(=O)Nc1ccccc1-c1ccccc1 (stereo not drawn)	none
COCCCN=C1NN=C(c2cc(C)n(-c3ccccc3F)c2C)CS1	none
Clc1ccc(OCC#CCN2CCCC2)cc1	CHX counter 23.1, Shiga toxin inh 61.2
CC(=O)c1ccc(N2CCN(C(=O)C3CCCN(S(=O)(=O)c4cnc[nH]4)C3)CC2)cc1 (stereo not drawn)	Pf growth 96h 5.86µM, CHX counter 21.6, Pf growth 48h inconclusive
CC1CCN(C(=O)CSc2nc3ccccc3c(=O)n2Cc2ccc3c(c2)OCO3)CC1	Pf growth 48h inconclusive (no result: Pf growth 96h)
CCOC(=O)c1cccc(NC(=O)C2CCN(S(=O)(=O)c3cccs3)CC2)c1	none (no result: Pf growth 48h)
Cc1c(N=Cc2nc3ccccc3[nH]2)c(=O)n(-c2ccccc2)n1C	CHX counter 46, Shiga toxin inh 90

From PubChem
